Assay results from PubChem BioAssay (Tox21).
Records with an inconclusive call do not appear. Active and inactive are the calls of the source. Unless noted, calls come from the whole dose curve; as a rule, active = well fitted curve in the direction sought with a large enough effect in the repeat runs; inconclusive = weak or mixed curves; inactive = no such curve, though single readings can be large; an effect the other way counts as inactive or inconclusive.

Columns and labels:
[1] = qHTS assay to identify small molecule antagonists of the androgen receptor (AR) signaling pathway using the MDA cell line in the presence of 0.5 nM R1881 - cell viability counter screen (AID 1259242); note: nearly all actives have a fitted effect of over 45% in size
Method in brief: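 Counter screen for cytotoxicity run in the same wells as the AR antagonist reporter screen: MDA-kb2 cells were treated 16 hr with test compounds and 0.5 nM R1881, then live-cell protease activity was measured by fluorescence.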

[2] = target: Estrogen receptor (Homo sapiens) (UniProt P03372); test: qHTS assay to identify small molecule antagonists of the estrogen receptor alpha (ER-alpha) signaling pathway using the BG1 cell line in the presence of 0.1 nM 17-beta-estradiol (AID 1259244); note: nearly all actives have a fitted effect of over 50% in size
Sequence of Estrogen receptor (Homo sapiens) (P03372 whole entry, looked up): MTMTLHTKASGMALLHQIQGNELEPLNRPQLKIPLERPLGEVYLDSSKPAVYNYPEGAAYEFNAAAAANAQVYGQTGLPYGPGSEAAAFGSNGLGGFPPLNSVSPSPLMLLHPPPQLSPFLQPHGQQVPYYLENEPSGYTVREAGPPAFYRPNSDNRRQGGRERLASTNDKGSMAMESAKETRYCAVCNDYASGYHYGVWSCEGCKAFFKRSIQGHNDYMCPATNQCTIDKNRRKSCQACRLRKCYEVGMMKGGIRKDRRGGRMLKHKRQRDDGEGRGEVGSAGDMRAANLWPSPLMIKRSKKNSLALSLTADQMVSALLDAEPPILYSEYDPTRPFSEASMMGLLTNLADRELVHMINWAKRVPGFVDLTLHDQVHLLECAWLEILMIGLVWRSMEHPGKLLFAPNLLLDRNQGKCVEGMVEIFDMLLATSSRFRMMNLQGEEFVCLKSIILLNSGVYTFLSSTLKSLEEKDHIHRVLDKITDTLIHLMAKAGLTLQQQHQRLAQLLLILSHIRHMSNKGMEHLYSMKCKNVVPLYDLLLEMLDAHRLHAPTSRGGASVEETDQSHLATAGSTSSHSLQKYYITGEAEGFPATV
Method in brief: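 Cells: VM7Luc4E2, endogenous ER-alpha, 4x ERE-luc stable. Pre-culture 5 d, phenol red-free, charcoal-stripped FBS. Plated 24 h, compound + E2 0.1 nM final, 22 h 37C/5% CO2. Readout ONE-Glo luminescence.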

[3] = qHTS assay to identify small molecule agonists of the sonic hedgehog signaling (Shh) pathway (AID 1259368; calls by dose curve;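 note: NIH/3T3-derived 3T3Gli1-Luc cells carrying a stable Gli1-driven firefly luciferase reporter; series mostly up to about 92 µM; nearly all actives have a fitted effect of over 15% in size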)
Method in brief: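 3T3Gli1-Luc (NIH/3T3 clone, stable Gli1-Luc); 4 hr pre-incubation, then cpd in DMSO 24 hr, 37 C/5% CO2; luciferase reagent 30 min RT; luminescence.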

[4] = qHTS assay to identify small molecule phospholipidosis (PLD) inducers (AID 1259344; active = well fitted curve in the direction sought with a large enough effect; an effect the other way counts as inactive or inconclusive)
Method in brief: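 HepG2 cells on collagen I, attached 4 h at 37 C, were co-treated with compound and LipidTOX Red dye for 24 h at 37 C, then fixed with paraformaldehyde plus Hoechst 33342 and imaged by high-content microscopy for phospholipid accumulation.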

[5] = qHTS assay to identify small molecule HDAC inhibitors (AID 1259364); note: nearly all actives have a fitted effect of over 45% in size; note: potency is the fitted concentration of half-maximal effect; for activity change, negative = inhibition: top concentration of the series differs between compounds
Method in brief: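 Luminescence from a cell-permeant luminogenic class I/II HDAC substrate reports endogenous deacetylase activity in intact HCT-116 cells treated with compounds for 2 h.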

[6] = qHTS assay to identify small molecule HDAC inhibitors - cell viability counter screen (AID 1259365); note: series mostly up to about 92 µM; nearly all actives have a fitted effect of over 50% in size
Method in brief: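 Cytotoxicity was gauged in wild-type HCT-116 cells after a brief 2hr treatment with DMSO-dissolved compounds at 37C and 5% CO2, using CellTiter-Glo luminescence developed for 30min at room temperature.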

[7] = qHTS assay to identify small molecule agonists of the sonic hedgehog signaling (Shh) pathway - cell viability counter screen (AID 1259366); note: nearly all actives have a fitted effect of over 50% in size; note: potency is the fitted concentration of half-maximal effect
Method in brief: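 Stable Gli1-Luc NIH/3T3 clone, 2,000 cells/well. Compound exposure 24hr at 37C. Read-out: CellTiter-Fluor fluorescence.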

[8] = qHTS assay to identify small molecule antagonists of the sonic hedgehog signaling (Shh) pathway - cell viability counter screen (AID 1259367); note: nearly all actives have a fitted effect of over 55% in size
Method in brief: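 NIH/3T3-derived Gli1-Luc reporter cells (2,000 per well) rested 4 hr at 37 C, then received DMSO compounds plus conditioned medium. After 23 hr of treatment, CellTiter-Fluor was added for 1 hr at 37C and fluorescence read.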

[9] = qHTS assay to identify small molecule antagonists of the sonic hedgehog signaling (Shh) pathway (AID 1259369; calls by dose curve; note: nearly all actives have a fitted effect of over 45% in size; note: potency is the fitted concentration of half-maximal effect)
Method in brief: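 3T3Gli1-Luc, conditioned-medium-stimulated, 24hr cpd, 37C/5% CO2; Gli1-driven firefly Luc luminescence after 30min RT with luciferase reagent. Cells plated 4hr before cpd.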
% is set by controls: 0 for no effect and ±100 for the full control effect.

Cc1ccc(-c2nc3ccc(C)cn3c2CC(=O)N(C)C)cc1
inactive: Potency [1] | Potency [2] | outcome [3]

CCCC(C)C1(CC)C(=O)N=C(S)NC1=O (stereo not drawn)
inactive: Potency [1] | Potency [4] | Potency [5] | outcome [6] | Potency [7] | Potency [8] | outcome [3] | Potency [9]

COc1ccc2c(C(=O)c3ccc(Cl)cc3)c(C)n(CC(=O)O)c2c1
inactive: Potency [1] | Potency [4] | Potency [7] | Potency [8] | outcome [3] | Potency [9]

C[C@H](CN1CCOCC1)C(C(=O)N1CCCC1)(c1ccccc1)c1ccccc1
inactive: Potency [1] | Potency [4] | Potency [5] | outcome [3]

NC1(c2ccccc2)CCCCC1
inactive: Potency [1] | Potency [2] | Potency [5] | outcome [3] | Potency [9]
active: Potency [7] 30.4 µM

CCCCCCC(=O)CCCCCC/C=C/C[C@@H](O)[C@H](O)[C@@](N)(CO)C(=O)O
inactive: viability change, negative = cytotoxic [1] 8.38% [at 19 µM] | activity change, negative = inhibition [2] 5.03% [at 19 µM] | activity change, negative = cytotoxicity [6] -0.234% [at 19 µM] | activity change [3] -0.137% [at 18.9 µM] | activity change, negative = inhibition [9] 34.1% [at 19 µM]

COP(=O)(OC)O/C(C)=C/C(=O)N(C)C
inactive: Potency [1] | Potency [2] | Potency [5] | Potency [8] | outcome [3] | Potency [9]

NC(=O)OCCCc1ccccc1
inactive: Potency [1] | Potency [4] | Potency [5] | outcome [6] | Potency [7] | Potency [8] | outcome [3] | Potency [9]

CCNc1nc(NCC)nc(SC)n1
inactive: Potency [1] | Potency [2] | Potency [5] | Potency [7] | Potency [8] | outcome [3]

O=C(Cl)CCl
inactive: Potency [1] | Potency [2] | outcome [6] | Potency [8] | outcome [3] | Potency [9]

CCC(C(N)=O)N1CCCC1=O (stereo not drawn)
inactive: Potency [1] | Potency [4] | outcome [6] | Potency [7] | Potency [8] | outcome [3] | Potency [9]

ClC(Cl)(Cl)Cl
inactive: Potency [1] | Potency [2] | outcome [6] | Potency [7] | Potency [8] | outcome [3] | Potency [9]

CCCC(C)(COC(N)=O)COC(N)=O
active: Potency [9] 25.8 µM
inactive: Potency [1] | Potency [4] | Potency [5] | outcome [6] | Potency [7] | Potency [8] | outcome [3]

C=CCCC#N
inactive: Potency [1] | Potency [2] | Potency [5] | Potency [7] | Potency [8] | outcome [3] | Potency [9]

CCCOC(=O)Cc1ccc(OCC(=O)N(CC)CC)c(OC)c1
inactive: Potency [1] | Potency [4] | Potency [5] | outcome [6] | outcome [3]

COc1ccc(CN2CCNCC2)c(OC)c1OC
inactive: Potency [1] | Potency [4] | Potency [5] | Potency [7] | Potency [8] | outcome [3] | Potency [9]

NNCc1ccccc1
inactive: Potency [1] | Potency [2] | outcome [6] | Potency [8] | outcome [3]

NCC1(CC(=O)O)CCCCC1
inactive: Potency [1] | Potency [4] | Potency [5] | outcome [6] | Potency [7] | Potency [8] | outcome [3]

CC#Cc1cc(C)nc(Nc2ccccc2)n1
inactive: Potency [1] | Potency [2] | outcome [6] | Potency [7] | Potency [8]

C=C(Cl)CCl
inactive: Potency [1] | Potency [2] | Potency [7] | Potency [8] | outcome [3]

CC(C)(C)C(=O)C(Cl)Cl
inactive: Potency [1] | Potency [5] | outcome [6] | Potency [7] | Potency [8] | outcome [3] | Potency [9]

CCOC(=O)N(C)N=O
inactive: Potency [1] | Potency [5] | outcome [6] | Potency [8] | outcome [3]

COc1ccccc1OC
inactive: Potency [1] | Potency [5] | outcome [6] | Potency [7] | Potency [8] | outcome [3] | Potency [9]

COC1=CC(=O)O[C@@H](/C=C/c2ccccc2)C1
inactive: Potency [1] | outcome [6] | Potency [7] | Potency [8]
active: Potency [5] 24.7 µM

O=C(Cl)C(Cl)(Cl)Cl
inactive: Potency [1] | Potency [5] | outcome [6] | Potency [7] | outcome [3] | Potency [9]

NNC(N)=O
inactive: Potency [1] | Potency [5] | outcome [6] | Potency [7] | Potency [8] | outcome [3]

C=CCN1CC[C@]23CCCC[C@H]2[C@H]1Cc1ccc(O)cc13
inactive: Potency [1] | Potency [5] | outcome [6] | Potency [7] | Potency [8] | outcome [3]

CC1=C2[C@H]3OC(=O)[C@@H](C)[C@@H]3CC[C@@]2(C)C=CC1=O
inactive: Potency [1] | Potency [5] | outcome [6] | Potency [7] | Potency [8] | outcome [3] | Potency [9]

CN1COCN(Cc2cnc(Cl)s2)/C1=N\[N+](=O)[O-]
inactive: Potency [1] | Potency [5] | outcome [6] | Potency [7] | outcome [3] | Potency [9]

C=CCc1cc(OC)c2c(c1)OCO2
inactive: Potency [1] | Potency [5] | outcome [6] | Potency [7] | Potency [8] | outcome [3] | Potency [9]

CN(C)C1CCCCC1
inactive: Potency [1] | Potency [5] | outcome [6] | Potency [7] | outcome [3] | Potency [9]

CC(=NC#N)N(C)Cc1ccc(Cl)nc1
inactive: Potency [1] | Potency [5] | outcome [6] | Potency [7] | Potency [8] | outcome [3] | Potency [9]

ClCCCCCCCl
inactive: Potency [1] | Potency [5] | outcome [6] | Potency [7] | Potency [8] | outcome [3] | Potency [9]

C=C(Cl)CSC(=S)N(CC)CC
inactive: Potency [1] | Potency [5] | outcome [6] | Potency [7] | Potency [8] | outcome [3]

BrCCc1ccccc1
inactive: Potency [1] | Potency [5] | outcome [6] | Potency [7] | outcome [3] | Potency [9]

N#CN=C1SCCN1Cc1ccc(Cl)nc1
inactive: Potency [1] | Potency [5] | outcome [6] | Potency [7] | Potency [8] | outcome [3]

CC(C)[C@]12CC(=O)[C@H](C)[C@H]1C2
inactive: Potency [1] | Potency [5] | outcome [6] | Potency [7] | outcome [3] | Potency [9]

[P]#[In]
inactive: Potency [1] | Potency [5] | outcome [6] | Potency [7] | Potency [8] | outcome [3] | Potency [9]

O=CCCl
inactive: Potency [1] | Potency [5] | outcome [6] | Potency [7] | outcome [3]

CC(C)(C)NC[C@H](O)c1ccc(O)cc1Cl
inactive: Potency [1] | Potency [5] | outcome [6] | Potency [8] | outcome [3]

CNC(=O)Oc1cc(C)c(N(C)C)c(C)c1
inactive: Potency [1] | Potency [5] | outcome [6] | Potency [7] | outcome [3]

O=[N+]([O-])c1cccc(CCl)c1
inactive: Potency [1] | Potency [5] | outcome [6] | Potency [7] | Potency [8] | outcome [3] | Potency [9]

O=c1[nH]c2ccccc2o1
inactive: Potency [1] | Potency [5] | outcome [6] | Potency [7] | Potency [8] | outcome [3] | Potency [9]
